Screens deposited in PubChem BioAssay by National Center for Advancing Translational Sciences (NCATS).
In the library only some 2.4% were active in any assay of this set; here they are far more common.
Pol eta inh-1: blocks human DNA polymerase eta activity. AID 588591. Potency, µM (highest dose often 114 µM), hits mostly inhibitors. 390,000 compounds, 1.2% hits. recombinant Pol eta, fluorescent DNA replication assay. Q9Y253
Target sequence (Q9Y253 whole entry, looked up): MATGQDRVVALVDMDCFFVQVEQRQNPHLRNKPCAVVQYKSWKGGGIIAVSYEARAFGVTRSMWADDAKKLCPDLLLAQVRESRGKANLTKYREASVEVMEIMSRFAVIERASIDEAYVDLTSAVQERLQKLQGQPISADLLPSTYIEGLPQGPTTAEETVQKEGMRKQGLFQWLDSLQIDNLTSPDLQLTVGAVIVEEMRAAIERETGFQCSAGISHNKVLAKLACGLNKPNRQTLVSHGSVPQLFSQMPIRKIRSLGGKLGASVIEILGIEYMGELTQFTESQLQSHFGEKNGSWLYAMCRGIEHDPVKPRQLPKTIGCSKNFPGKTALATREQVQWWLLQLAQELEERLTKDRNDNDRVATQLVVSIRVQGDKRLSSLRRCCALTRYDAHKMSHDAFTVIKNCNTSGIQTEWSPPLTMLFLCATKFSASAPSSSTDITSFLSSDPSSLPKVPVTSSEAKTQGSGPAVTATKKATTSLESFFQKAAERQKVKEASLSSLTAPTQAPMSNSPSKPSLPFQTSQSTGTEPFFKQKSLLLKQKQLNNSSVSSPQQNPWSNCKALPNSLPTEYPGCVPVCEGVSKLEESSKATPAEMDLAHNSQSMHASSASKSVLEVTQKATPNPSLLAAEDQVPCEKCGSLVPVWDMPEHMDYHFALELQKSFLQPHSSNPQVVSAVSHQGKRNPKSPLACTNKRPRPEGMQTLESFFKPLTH
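Pol eta at 10 nM preincubated with compounds 15 min at room temperature; reaction started with fluorescent substrate (50 nM final) and read kinetically at 0 and 10 min.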
Pol kappa inh-1: blocks human DNA polymerase kappa activity; Q9UBT6; purified Pol kappa, fluorescent DNA synthesis assay, 10 min; Potency, µM (titrated, usually from 107 µM), most hits filed as inhibitors; 400,000 compounds, 0.53% hits
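Activity was followed as the change in fluorescence between reads at 0 and 10 min after starting the reaction with 50 nM substrate. Beforehand, 10 nM polymerase had been preincubated with compound for 15 min at room temperature.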
FEN1 inh: human FEN1 inhibition. P39748. Recombinant FEN1 flap cleavage, fluorescence, 15 min. Potency, µM (titrated, usually from 114 µM), actives largely listed as inhibitors. 390,000 compounds, 0.35% hits. AID 588795; further: nearly all actives have a fitted effect of over 65% in size
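FEN1 at 10 nM, compound pretreatment for 15 min (room temperature), 50 nM final substrate to initiate; endpoint reads at 0 and 15 min; DMSO-only plates used as vehicle background.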
POLI inh: blocks human DNA polymerase iota activity; Q9UNA4; Pol iota fluorescent replication assay, 10 min; Potency, µM (top dose mostly 115 µM), actives largely listed as inhibitors; 390,000 compounds, 1% hits
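Pol iota at 10 nM preincubated 15 min with compounds at room temperature; reaction started with fluorescent substrate, 50 nM final. Fluorescence read kinetically at 0 and 10 min; buffer-only wells as negative control.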
POLB inh: inhibitors of human DNA polymerase beta | AID 485314 | Potency, µM (top dose mostly 114 µM), hits mostly inhibitors | P06746 | 340,000 compounds, 1.3% hits | Pol beta primer extension/strand displacement, fluorescence kinetic
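Homogeneous kinetic assay of primer extension and strand displacement by 10 nM Pol beta, preincubated 15 min at room temperature with compound before 50 nM substrate (final) was added. Read at 0 and 10 min; four-parameter Hill fit.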
WRN helicase inh: WRN helicase (human) inhibition; Potency, µM (series often up to 114 µM), actives largely listed as inhibitors; WRN helicase unwinding, fluorescent forked duplex, kinetic; AID 651768; 360,000 compounds, 0.46% hits; Q14191; further: nearly all actives have a fitted effect of over 55% in size
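Screening of the MLSMR collection measured strand separation of a quenched forked DNA duplex (100 nM) by 20 nM WRN with 2 mM ATP, all final. Compounds were preincubated with enzyme 15 min at room temperature.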
TbPGK inh: blocks T. brucei phosphoglycerate kinase. shares compounds with Pol kappa inh-1. TbPGK coupled GAPDH assay, Kinase-Glo luminescence. Potency, µM (top dose mostly 57.5 µM), hits mostly inhibitors. 500 compounds, 79% hits. AID 686980; further: nearly all actives have a fitted effect of over 65% in size
Pol iota confirm: Human Pol iota inhibitor confirmatory assay | 1,500 compounds, 77% hits | Potency, µM, actives largely listed as inhibitors | shares compounds with Pol kappa inh-1 | Pol iota primer extension, TAMRA/BHQ fluorescence
GALK inh confirm: galactokinase (human) inhibition, confirmation | 150 compounds, 70% hits | AID 2015 | purified GALK, Kinase-Glo ATP depletion luminescence | shares compounds with Pol eta inh-1 | Potency, µM (series often up to 115 µM), hits mostly inhibitors
GALK redox cs: counter-screen for GALK inhibitors: redox cycling H2O2 generation; shares compounds with Pol eta inh-1; Phenol red-HRP H2O2 redox cycling, absorbance 600 nm; Potency, µM (top dose mostly 115 µM), usual class: inhibitors; 150 compounds, 40% hits
HEK293 tox: HEK-293 cytotoxicity, GALK inhibitor secondary; shares compounds with Pol eta inh-1; HEK-293 viability, ATP luminescence (CellTiter-Glo), 24/48 h; Potency, µM (series often up to 46.1 µM), most hits filed as inhibitors; 170 compounds, 10% hits
Pol kappa inh-2: Pol kappa (human) inhibition, cherry-pick confirmation. 920 compounds, 76% hits. purified Pol-kappa, fluorescent strand-displacement substrate. shares compounds with Pol eta inh-1. Potency, µM, actives largely listed as inhibitors. AID 720501
Pol eta inh-2: confirmation of human DNA polymerase eta inhibitors; Pol eta primer extension, TAMRA/BHQ fluorescence, 10 min; AID 720502; Potency, µM, actives largely listed as inhibitors; shares compounds with Pol eta inh-1; 2,600 compounds, 64% hits
Each line names hits and unclear results; the compound was inactive in the other large screens (follow-up assays come after a bar, where shown). The call rests on the fitted dose curve; in most records, active means well fitted curve in the direction sought with a large enough effect; inconclusive means small, poorly fitted or top-dose-only effect, or another doubt; inactive means no such curve, though single readings can be large; an effect the other way counts as inactive or inconclusive.

CC(NC(=O)CCC(=O)Nc1ccccc1O)c1ccccc1 (configuration not stated)	none (no result: POLB inh)
CC(C)(C)CC(C)(C)N=C1Nc2ccccc2N[C@]12C[C@H]1CCCC(=O)N3CC[C@@H](C2)[C@@H]13	FEN1 inh inconclusive (no result: Pol eta inh-1, POLB inh, WRN helicase inh)
Cc1ccc(Cl)cc1N1CCN(CCCNC(=O)C2COc3ccccc3C2)CC1 (configuration not stated)	none (no result: WRN helicase inh)
COc1ccc(Cl)cc1NC(=O)c1c(NCc2ccc(C)o2)sc2c1CCCCC2	Pol eta inh-1 inconclusive, POLI inh inconclusive (no result: WRN helicase inh) | Pol kappa inh-2 inconclusive | Pol eta inh-2 inconclusive
CCN(CC)CCOC(=O)c1ccc(NC(=O)c2nn(-c3ccc(C)cc3)c(=O)c3c2c2ccccc2n3C)cc1	Pol eta inh-1 79µM, POLI inh inconclusive, POLB inh 7.9µM (no result: WRN helicase inh) | Pol iota confirm inconclusive | Pol kappa inh-2 inconclusive | Pol eta inh-2 inconclusive
Cc1nc(-c2ccccc2)sc1-c1ccc(SCC(=O)Nc2cccc(C(F)(F)F)c2)nn1	none (no result: WRN helicase inh)
CCCSc1nc(C)c(-c2csc(C(C#N)=C3CCCC3)n2)cc1C#N	Pol eta inh-1 45µM, Pol kappa inh-1 inconclusive, POLI inh inconclusive, WRN helicase inh inconclusive | Pol iota confirm 67 | Pol eta inh-2 34
O=C(Cn1c(=O)n(Cc2ccc3c(c2)OCO3)c(=O)c2ccccc21)Nc1cccc(Cl)c1	none (no result: WRN helicase inh)
CCOC(=O)N/N=C\c1ccc(-c2cccc(C(F)(F)F)c2)o1	none
COc1ccc(Cc2c(-c3cccc(Cl)c3)nc3c(C)cc(Br)cn23)c(C)c1	none (no result: Pol eta inh-1, Pol kappa inh-1, FEN1 inh, POLI inh, POLB inh)
COc1cccc(C(=O)OCC(=O)Nc2sc3c(c2C(N)=O)CCC3)c1O	Pol eta inh-1 22µM, Pol kappa inh-1 79µM, FEN1 inh inconclusive, POLI inh 20µM, WRN helicase inh inconclusive (no result: POLB inh) | Pol iota confirm 42 | Pol kappa inh-2 27 | Pol eta inh-2 30
O=C1c2ccccc2C(=O)C12OC2c1cccc2ccccc12 (configuration not stated)	Pol eta inh-1 20µM, POLI inh 3.5µM | Pol iota confirm inconclusive | GALK inh confirm 17µM | GALK redox cs 13µM | HEK293 tox inactive | Pol eta inh-2 38
CC(NC(=O)COC(=O)c1cc([N+](=O)[O-])ccc1N1CCOCC1)c1ccccc1 (configuration not stated)	none
C[n+]1cccc2c(Br)ccc([O-])c21	Pol eta inh-1 20µM, POLI inh inconclusive, POLB inh 28µM | Pol iota confirm 19 | GALK inh confirm 47µM | GALK redox cs 21µM | HEK293 tox inactive | Pol eta inh-2 24
CC(CNc1ccccc1O)C(=O)O (configuration not stated)	Pol eta inh-1 25µM, Pol kappa inh-1 inconclusive, POLI inh inconclusive, POLB inh 8.9µM | TbPGK inh inconclusive | Pol eta inh-2 60
COc1ccccc1NC(=O)COC(=O)c1cc2c(s1)CCC2	Pol eta inh-1 20µM, Pol kappa inh-1 inconclusive, POLI inh 32µM, WRN helicase inh inconclusive (no result: POLB inh) | Pol iota confirm 75 | Pol kappa inh-2 inconclusive | Pol eta inh-2 76
O=C(CCCCCn1c(SCc2ccncc2)nc2ccccc2c1=O)NCc1ccco1	Pol eta inh-1 79µM, Pol kappa inh-1 inconclusive, POLI inh 14µM, POLB inh 40µM, WRN helicase inh inconclusive | Pol iota confirm 47 | Pol eta inh-2 76
Cc1ccc(CCNC(=O)c2cc3c(s2)-c2ccccc2OC3)cc1	Pol eta inh-1 inconclusive, Pol kappa inh-1 inconclusive, FEN1 inh inconclusive, POLI inh 79µM, POLB inh 14µM (no result: WRN helicase inh) | Pol iota confirm 47 | Pol eta inh-2 inconclusive
CCN(CC)c1ccc2c(c1)oc(=O)c1c(Cl)cc(=O)oc12	Pol eta inh-1 14µM, Pol kappa inh-1 inconclusive, POLI inh 14µM | Pol iota confirm inconclusive | Pol eta inh-2 inconclusive
CCc1cccc(NC(=O)COC(=O)c2ccccc2OCc2ccccc2Br)c1	none (no result: Pol eta inh-1, POLB inh, WRN helicase inh)
O=C(Nc1ccc(S(=O)(=O)Nc2nccs2)cc1)c1nn(-c2ccc(F)cc2)ccc1=O	Pol eta inh-1 20µM, Pol kappa inh-1 89µM, FEN1 inh inconclusive, POLI inh 35µM, POLB inh inconclusive, WRN helicase inh 50µM | Pol iota confirm 67 | Pol eta inh-2 43
Cc1cc(C)n(CCc2nc(-c3ccco3)cs2)n1	Pol eta inh-1 79µM, Pol kappa inh-1 71µM, POLI inh 14µM, POLB inh 32µM, WRN helicase inh inconclusive | Pol iota confirm 75 | Pol eta inh-2 85
O=C(Cn1cc(SCc2ccc(Cl)cc2)c2ccccc21)N1CCCC1	none (no result: WRN helicase inh)
COc1ccc(/C=C/C(=O)c2cc(Br)ccc2O)cc1OC	none
O=C(O)c1ccc(-n2cccc2/C=C2\SC(=O)N(Cc3ccc(Br)cc3)C2=O)cc1	none (no result: Pol eta inh-1, Pol kappa inh-1, FEN1 inh, POLI inh, POLB inh, WRN helicase inh) | Pol iota confirm 75 | Pol eta inh-2 76
C/C(N)=C(/C#N)C(=O)CSc1nnc(Nc2c(C)cccc2C)s1	Pol eta inh-1 18µM, Pol kappa inh-1 79µM, POLI inh inconclusive, POLB inh inconclusive, WRN helicase inh inconclusive | Pol iota confirm inconclusive | Pol eta inh-2 48
Cc1cc(C(=O)OCC(=O)NC2CCS(=O)(=O)C2)c2ccccc2n1 (configuration not stated)	none
COc1ccc(B(O)O)c(CN2CCN(C(=O)OC(C)(C)C)CC2)c1	POLI inh inconclusive (no result: POLB inh) | TbPGK inh inconclusive
